Laboratory results: the supplement of paper PMC9402605
± gives the standard deviation of the averaged measurements.

The molecules below were run on Caenorhabditis elegans N2 (assay: egg-laying rate relative to DMSO control (serotonin + nicotine background) (fraction of control); higher = more egg-laying). Settings: background: 12.3 mM serotonin + 7.7 mM nicotine; 60 µM; 1 h.
Method: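 About 20 young-adult wild-type C. elegans (N2) per well in 96-well plates were exposed to 60 uM compound for 1 h at room temperature, either in M9 buffer (to find stimulators) or in 12.3 mM serotonin + 7.7 mM nicotine (NS, to find inhibitors). Eggs per worm per hour were counted by automated imaging and normalised to the mean of proximal DMSO control wells. Values average the primary screen and two retests of the worm-active (wactive) Egl modulators.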

SMILES | egg-laying rate
CCOc1ccc(/C=C/[N+](=O)[O-])cc1 [wact-385] | 0.313 ± 0.11
